# Where “and” joins values, the source holds several entries; their conditions need not be identical. Identical values can stand only once.
# Tests used:
# [1] = target: Rho-associated protein kinase 1 (Homo sapiens) (UniProt Q13464); settings: at 1 µM;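 also: reported values are mean percent inhibition of ROCK1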
# [2] = target: Rho-associated protein kinase 2 (Homo sapiens) (UniProt O75116); settings: at 0.1 µM
# [3] = target: Rho-associated protein kinase 2 (Homo sapiens) (UniProt O75116); settings: at 1 µM
# [4] = target: Ribosomal protein S6 kinase alpha-1 (Homo sapiens) (UniProt Q15418); settings: at 0.1 µM
# [5] = target: Ribosomal protein S6 kinase alpha-1 (Homo sapiens) (UniProt Q15418); settings: at 1 µM
# [6] = target: Ribosomal protein S6 kinase alpha-3 (Homo sapiens) (UniProt P51812); settings: at 0.1 µM
# Sequence of Ribosomal protein S6 kinase alpha-3 (Homo sapiens) (P51812 whole entry): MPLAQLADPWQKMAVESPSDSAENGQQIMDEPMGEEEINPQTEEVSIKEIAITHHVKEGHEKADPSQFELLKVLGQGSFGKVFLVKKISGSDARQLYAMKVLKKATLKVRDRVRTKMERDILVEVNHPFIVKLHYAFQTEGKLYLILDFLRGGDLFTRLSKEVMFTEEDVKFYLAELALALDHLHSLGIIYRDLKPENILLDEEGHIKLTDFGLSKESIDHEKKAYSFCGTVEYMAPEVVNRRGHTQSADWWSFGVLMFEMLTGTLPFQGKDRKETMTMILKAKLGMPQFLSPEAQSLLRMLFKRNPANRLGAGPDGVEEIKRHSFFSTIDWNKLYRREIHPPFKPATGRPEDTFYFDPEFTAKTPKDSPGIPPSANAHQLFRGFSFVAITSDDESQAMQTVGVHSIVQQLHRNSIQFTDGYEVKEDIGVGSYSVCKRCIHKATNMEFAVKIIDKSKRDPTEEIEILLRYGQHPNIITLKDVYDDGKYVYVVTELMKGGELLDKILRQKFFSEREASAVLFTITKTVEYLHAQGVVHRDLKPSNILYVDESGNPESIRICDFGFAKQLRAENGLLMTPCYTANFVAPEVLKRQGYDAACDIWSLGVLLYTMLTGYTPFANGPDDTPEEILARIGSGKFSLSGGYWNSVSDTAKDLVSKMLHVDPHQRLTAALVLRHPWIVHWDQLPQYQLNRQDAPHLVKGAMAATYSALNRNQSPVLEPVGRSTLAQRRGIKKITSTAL
# [7] = target: Ribosomal protein S6 kinase alpha-3 (Homo sapiens) (UniProt P51812); settings: at 1 µM
# [8] = target: Ribosomal protein S6 kinase alpha-2 (Homo sapiens) (UniProt Q15349); settings: at 0.1 µM
# Sequence of Ribosomal protein S6 kinase alpha-2 (Homo sapiens) (Q15349 whole entry): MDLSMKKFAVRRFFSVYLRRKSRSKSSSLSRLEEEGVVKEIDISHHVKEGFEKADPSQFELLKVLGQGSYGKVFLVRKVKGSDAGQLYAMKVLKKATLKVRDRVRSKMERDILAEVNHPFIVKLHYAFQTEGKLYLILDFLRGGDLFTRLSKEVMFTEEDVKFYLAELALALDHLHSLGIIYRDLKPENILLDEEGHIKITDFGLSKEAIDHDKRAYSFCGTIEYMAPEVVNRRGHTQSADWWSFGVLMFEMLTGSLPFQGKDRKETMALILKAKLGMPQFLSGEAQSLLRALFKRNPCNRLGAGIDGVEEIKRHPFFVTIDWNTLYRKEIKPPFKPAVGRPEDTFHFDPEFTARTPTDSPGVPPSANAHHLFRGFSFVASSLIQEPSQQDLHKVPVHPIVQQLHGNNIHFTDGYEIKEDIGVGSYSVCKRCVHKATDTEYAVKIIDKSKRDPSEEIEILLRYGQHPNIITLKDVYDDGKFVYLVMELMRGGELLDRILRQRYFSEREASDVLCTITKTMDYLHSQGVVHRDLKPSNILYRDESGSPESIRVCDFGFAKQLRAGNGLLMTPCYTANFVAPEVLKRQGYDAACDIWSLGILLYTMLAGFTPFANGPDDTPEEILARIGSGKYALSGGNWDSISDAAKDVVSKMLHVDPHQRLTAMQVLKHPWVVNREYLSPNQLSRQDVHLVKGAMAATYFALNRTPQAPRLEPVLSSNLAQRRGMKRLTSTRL
# [9] = target: Ribosomal protein S6 kinase alpha-2 (Homo sapiens) (UniProt Q15349); settings: at 1 µM
# [10] = target: Ribosomal protein S6 kinase alpha-6 (Homo sapiens) (UniProt Q9UK32); settings: at 0.1 µM;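 also: reported value is the mean inhibition of RSK4, from the GSK PKIS kinase inhibitor screen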
# Sequence of Ribosomal protein S6 kinase alpha-6 (Homo sapiens) (Q9UK32 whole entry): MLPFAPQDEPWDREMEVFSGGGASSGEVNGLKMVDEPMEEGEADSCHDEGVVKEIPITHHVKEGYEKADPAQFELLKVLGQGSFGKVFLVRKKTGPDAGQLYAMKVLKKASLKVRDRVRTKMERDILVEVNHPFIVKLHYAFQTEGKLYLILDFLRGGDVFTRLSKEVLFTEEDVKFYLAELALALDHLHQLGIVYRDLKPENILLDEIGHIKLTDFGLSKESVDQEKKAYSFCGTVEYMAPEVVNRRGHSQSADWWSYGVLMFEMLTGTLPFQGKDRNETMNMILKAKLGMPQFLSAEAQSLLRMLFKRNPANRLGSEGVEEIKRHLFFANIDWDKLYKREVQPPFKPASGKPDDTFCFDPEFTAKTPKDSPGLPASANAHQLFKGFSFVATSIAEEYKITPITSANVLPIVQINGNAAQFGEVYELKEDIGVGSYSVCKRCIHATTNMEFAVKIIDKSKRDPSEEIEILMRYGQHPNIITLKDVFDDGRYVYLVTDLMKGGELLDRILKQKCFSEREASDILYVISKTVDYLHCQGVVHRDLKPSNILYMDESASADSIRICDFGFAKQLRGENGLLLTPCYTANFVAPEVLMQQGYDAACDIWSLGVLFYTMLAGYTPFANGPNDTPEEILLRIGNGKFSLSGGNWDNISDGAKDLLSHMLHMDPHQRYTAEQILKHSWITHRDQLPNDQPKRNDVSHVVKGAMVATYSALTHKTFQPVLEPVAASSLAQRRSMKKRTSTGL
# Sequence of Rho-associated protein kinase 1 (Homo sapiens) (Q13464 2-1354 limits assumed): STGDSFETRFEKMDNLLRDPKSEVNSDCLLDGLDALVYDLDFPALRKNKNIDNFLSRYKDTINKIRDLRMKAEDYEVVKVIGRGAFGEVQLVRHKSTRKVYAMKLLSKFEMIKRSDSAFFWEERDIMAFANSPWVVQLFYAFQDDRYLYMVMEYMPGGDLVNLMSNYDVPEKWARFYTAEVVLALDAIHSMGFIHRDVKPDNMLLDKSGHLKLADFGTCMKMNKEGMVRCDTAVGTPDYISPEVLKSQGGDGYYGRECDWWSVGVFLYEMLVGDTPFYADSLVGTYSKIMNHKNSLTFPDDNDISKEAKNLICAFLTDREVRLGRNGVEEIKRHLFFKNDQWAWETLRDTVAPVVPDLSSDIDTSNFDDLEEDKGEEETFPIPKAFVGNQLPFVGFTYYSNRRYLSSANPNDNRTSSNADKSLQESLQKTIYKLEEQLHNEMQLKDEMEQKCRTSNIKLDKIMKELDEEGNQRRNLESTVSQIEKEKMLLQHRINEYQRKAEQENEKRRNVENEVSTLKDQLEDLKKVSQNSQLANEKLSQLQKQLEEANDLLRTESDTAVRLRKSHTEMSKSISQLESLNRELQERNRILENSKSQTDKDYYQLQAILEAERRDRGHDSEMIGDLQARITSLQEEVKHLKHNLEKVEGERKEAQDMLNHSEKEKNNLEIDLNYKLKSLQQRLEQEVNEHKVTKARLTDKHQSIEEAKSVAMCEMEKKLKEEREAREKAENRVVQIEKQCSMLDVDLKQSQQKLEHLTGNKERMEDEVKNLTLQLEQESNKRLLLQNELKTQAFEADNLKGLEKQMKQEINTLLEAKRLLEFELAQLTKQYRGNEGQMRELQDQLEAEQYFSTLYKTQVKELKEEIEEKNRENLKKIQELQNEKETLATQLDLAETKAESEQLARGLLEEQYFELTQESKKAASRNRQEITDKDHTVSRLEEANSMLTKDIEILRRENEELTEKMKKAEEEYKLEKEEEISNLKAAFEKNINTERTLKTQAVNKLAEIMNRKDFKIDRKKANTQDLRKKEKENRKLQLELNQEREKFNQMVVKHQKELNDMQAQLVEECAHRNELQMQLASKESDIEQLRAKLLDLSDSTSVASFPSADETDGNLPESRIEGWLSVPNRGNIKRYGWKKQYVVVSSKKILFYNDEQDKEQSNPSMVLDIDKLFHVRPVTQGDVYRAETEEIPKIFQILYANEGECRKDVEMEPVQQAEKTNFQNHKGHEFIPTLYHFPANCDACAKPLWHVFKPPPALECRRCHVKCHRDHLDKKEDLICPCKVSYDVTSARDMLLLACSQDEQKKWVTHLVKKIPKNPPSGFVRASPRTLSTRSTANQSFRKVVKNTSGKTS
# Sequence of Rho-associated protein kinase 2 (Homo sapiens) (O75116 whole entry, looked up): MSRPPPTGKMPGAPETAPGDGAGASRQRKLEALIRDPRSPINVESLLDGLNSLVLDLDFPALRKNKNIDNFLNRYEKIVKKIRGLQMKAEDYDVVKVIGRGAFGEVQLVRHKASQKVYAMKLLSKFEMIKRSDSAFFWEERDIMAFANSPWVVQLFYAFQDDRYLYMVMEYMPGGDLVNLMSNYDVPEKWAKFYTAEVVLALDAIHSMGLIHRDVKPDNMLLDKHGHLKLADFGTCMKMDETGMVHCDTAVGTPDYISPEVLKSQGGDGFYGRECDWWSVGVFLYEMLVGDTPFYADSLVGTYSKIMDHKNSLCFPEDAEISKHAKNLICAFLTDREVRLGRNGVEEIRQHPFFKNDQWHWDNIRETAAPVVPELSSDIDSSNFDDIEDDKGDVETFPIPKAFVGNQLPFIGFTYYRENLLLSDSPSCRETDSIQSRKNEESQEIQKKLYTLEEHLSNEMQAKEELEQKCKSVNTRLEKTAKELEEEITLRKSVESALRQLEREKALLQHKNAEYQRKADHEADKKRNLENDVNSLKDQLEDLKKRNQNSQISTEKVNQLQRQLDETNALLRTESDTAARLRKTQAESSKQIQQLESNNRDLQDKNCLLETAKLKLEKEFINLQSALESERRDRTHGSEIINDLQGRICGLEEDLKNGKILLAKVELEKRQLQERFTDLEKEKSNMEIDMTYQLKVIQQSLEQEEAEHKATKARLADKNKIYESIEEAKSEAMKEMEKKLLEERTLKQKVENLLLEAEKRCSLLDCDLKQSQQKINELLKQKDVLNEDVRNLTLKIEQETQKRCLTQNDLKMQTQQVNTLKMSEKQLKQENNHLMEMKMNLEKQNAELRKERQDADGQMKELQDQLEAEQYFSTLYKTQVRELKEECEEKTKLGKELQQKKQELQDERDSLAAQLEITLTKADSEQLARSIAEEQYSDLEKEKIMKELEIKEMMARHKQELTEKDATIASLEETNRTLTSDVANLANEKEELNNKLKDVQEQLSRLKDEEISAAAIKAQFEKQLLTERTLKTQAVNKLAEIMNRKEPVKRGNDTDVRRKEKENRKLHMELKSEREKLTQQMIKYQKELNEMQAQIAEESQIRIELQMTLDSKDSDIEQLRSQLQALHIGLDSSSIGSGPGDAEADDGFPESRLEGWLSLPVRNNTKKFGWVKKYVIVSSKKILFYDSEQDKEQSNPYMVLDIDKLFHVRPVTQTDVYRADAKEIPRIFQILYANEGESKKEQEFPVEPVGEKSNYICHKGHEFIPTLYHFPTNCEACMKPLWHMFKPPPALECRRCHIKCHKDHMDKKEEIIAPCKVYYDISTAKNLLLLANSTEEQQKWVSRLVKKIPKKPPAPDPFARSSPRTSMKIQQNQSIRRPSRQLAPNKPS
Structure (SMILES),inhibition [1],inhibition [2],inhibition [3],inhibition [4],inhibition [5],inhibition [6],inhibition [7],inhibition [8],inhibition [9],inhibition [10]
Cc1nnc(-c2cccc(-c3ccc(C(=O)NCC4CC4)cc3)c2)o1,2.23%,3.74%,6.19%,2.8%,4.92%,1.25%,1.76%,3.01%,2.85%,2.12%
O=C(Nc1n[nH]c2nnc(-c3cccnc3)cc12)C1CC1,1.3%,0.06%,0.61%,0.83%,0.39%,0.41%,0.86%,0.73%,1.89%,0.32%
Nc1nccc(-c2c(-c3ccc(F)cc3)ncn2C2CCNCC2)n1,0.03% and 1.75%,-3.31% and 1.51%,-3.28% and 1.52%,-1.25% and 0.52%,1.83% and 2.8%,-1.12% and 0.34%,0.29% and 1.05%,-1.68% and 0.37%,0.91% and 1.92%,-2.38% and 0.34%
O=C(O[C@H]1CN[C@H](C#Cc2cc3ncnc(Nc4ccc5c(cnn5Cc5ccccc5)c4)c3s2)C1)N1CCOCC1,-2.07%,-1.02%,-1.36%,-1.77%,-0.14%,0.74%,1.52%,-0.5%,-1.02%,-1.39%
NC(=O)c1ccc2c(-c3ccnc(NCCCO)n3)c(-c3ccc(F)cc3)nn2c1,1.92%,3.55%,5.31%,3.69%,1.7%,0.96%,1.23%,2.66%,3.1%,2.24%
Fc1cccc(COc2ccc(Nc3ncncc3C#Cc3ccccc3)cc2Cl)c1,1.47%,3.76%,7.12%,3.37%,6.51%,1.92%,4.01%,3.21%,2.81%,1.21%
COc1cc(Nc2ncc(-c3ccccc3)o2)cc(OC)c1,2.6%,3.77%,-3.98%,1.54%,1.99%,1.01%,2.61%,1.71%,3.57%,0.85%
O=C(O[C@H]1CN[C@H](C#Cc2cc3ncnc(Nc4ccc5c(ccn5Cc5cc(F)ccc5F)c4)c3s2)C1)N1CCOCC1,3.4%,2.86%,5.23%,1.53%,1.62%,0.96%,0.89%,3.56%,2.57%,1.53%
Cc1ccc(-c2cc3c(NC(=O)C4CC4)ncnc3o2)cc1,2.27%,2.81%,1.43%,2.52%,4.28%,1.27%,2.17%,2.35%,2.3%,0.9%
CCn1c(-c2nonc2N)nc2cncc(C(=O)NCCNC)c21,91.6%,80.6%,90.4%,62.3%,88.3%,54.5%,78.7%,25.4%,73.8%,9.72%
Nc1ncnc2occ(-c3ccc(NC(=O)Nc4cc(C(F)(F)F)ccc4F)cc3)c12,10.2% and 6.77%,7.01% and 2.27%,40% and 27.8%,9.06% and 4.67%,46.6% and 34.2%,3.22% and 1.04%,22.5% and 15.8%,9.18% and 5.3%,51.1% and 37.7%,-2.74% and 0.37%
COc1cc(N2CCN(C(C)C)CC2)ccc1Nc1nc(Nc2cccc(F)c2C(=O)O)c2cc[nH]c2n1,2.22%,2.05%,5.77%,4.06%,16%,2.18%,11.6%,0.99%,5.21%,2.17%
CS(=O)(=O)Nc1ccc(-c2ccc3c(NC(=O)C4CC4)n[nH]c3c2)cc1,1.98%,0.25%,-0.32%,1.25%,1.36%,0.62%,0.96%,0.73%,3.79%,1.37%
CCOc1ccc2c(-c3ccnc(Nc4cc(OC)cc(C(F)(F)F)c4)n3)cnn2n1,-0.21%,0.14%,-0.36%,-0.43%,-1.47%,-0.09%,-1.49%,0.44%,0.33%,1.36%
O=C(O[C@H]1CN[C@H](C#Cc2cc3ncnc(Nc4ccc(OCc5cccc(F)c5)c(Cl)c4)c3s2)C1)N1CCOCC1,1.71%,4.15%,8.38%,1.45%,6.91%,1.55%,5.86%,2.72%,3.4%,2.22%
Nc1nonc1-c1nc2cnccc2n1C1CC1,79.3% and 77.8%,56.4% and 54.3%,81% and 77.9%,66.3% and 63.6%,84.2% and 79.4%,46.1% and 47%,79% and 75.8%,67% and 69.5%,90.9% and 91.2%,10.3% and 11.7%

Structure (SMILES),inhibition [1],inhibition [2],inhibition [3],inhibition [4],inhibition [5],inhibition [6],inhibition [7],inhibition [8],inhibition [9],inhibition [10]
CN1CCC(n2cnc(-c3ccc(F)cc3)c2-c2ccnc(NCCO)n2)CC1,4.39%,3.23%,8.52%,1.81%,6.04%,0.9%,3.09%,3.09%,4.29%,1.56%
FC(F)(F)CNc1nccc(-c2cnn3ncccc23)n1,-0.11%,1.53%,0.94%,-0.21%,1.24%,1.65%,2.69%,0.89%,1.84%,0.72%
CN1CCN(Cc2ccc(-c3cc4ncnc(Nc5ccc(OCc6cccc(F)c6)c(Cl)c5)c4s3)o2)CC1,2% and 0.89%,1.84% and 3.91%,2.16% and 8.24%,0.86% and 2.44%,3.31% and 6.74%,0.78% and 2.19%,4.15% and 7.1%,2.32% and 1.76%,3.34% and 4.93%,1.22% and 1.16%
c1cnn2ncc(-c3ccnc(NCCCN4CCOCC4)n3)c2c1,4.7%,4.49%,4.16%,1.74%,4.45%,0.98%,2.86%,1.93%,3.97%,-0.14%
CN1CCC(C(=O)Nc2n[nH]c3nc(-c4ccc(O)cc4)c(Br)cc23)CC1,2.13% and -0.83%,3.65% and -0.14%,7.61% and 0.92%,2.66% and 0.77%,5.58% and 0.84%,2.78% and 0.04%,6.6% and 1.92%,3.56% and 2.99%,7.9% and 6.17%,2.77% and 0.98%
CS(=O)(=O)CCNCc1ccc(-c2ccc3ncnc(Nc4ccc(OCc5ccccc5)cc4)c3c2)o1,1.69%,2.02%,2.23%,2.15%,3.81%,2.27%,2.78%,3.11%,4.28%,2.96%
CNC(=O)c1cncc(/C=C/c2ccccc2C)c1,1.27%,4.29%,8.78%,2.39%,4.99%,2.14%,3.84%,0.87%,2.74%,0.45%
CNC(=O)c1sc(-n2cnc3cc(OC)c(OC)cc32)cc1OCc1ccccc1C(F)(F)F,0.26%,2.94%,1.36%,1.1%,2.58%,1.77%,3.02%,2.72%,2.3%,0.81%
CCS(=O)(=O)c1ccc(OC)c(Nc2ncc(-c3cccc(C(C)=O)c3)o2)c1,2.14%,1.98%,6.73%,2.43%,5.75%,1.27%,3.54%,0.6%,3.67%,1%
COc1ccc(Nc2ncc(-c3ccccc3)o2)cc1OC,2.03%,-0.31%,2.22%,0.28%,2.18%,0.01%,2.14%,1.32%,4.35%,0.4%
O=C1Nc2ccccc2/C1=C1\CCc2cc(O)ccc21,2.49%,2.95%,3.95%,5.76%,28.4%,4.82%,27%,9.8%,42.1%,7.24%
NS(=O)(=O)c1ccc(N/N=C2\C(=O)Nc3cccc(CCc4ccncc4)c32)cc1,1.51%,0.96%,1.68%,2.2%,1.84%,2.02%,2.03%,2.79%,7.37%,3.11%
CS(=O)(=O)Nc1ccc(-c2cc(-c3ccccc3)cc(C(N)=O)c2N)cc1,1.71%,0.41%,1.85%,-1.14%,0.41%,-0.7%,0.45%,-1.55%,0.47%,-1.16%
COc1cc(N2CCN(C(C)C)CC2)ccc1Nc1nc(Nc2cccc3ncccc23)c2cc[nH]c2n1,0.37%,0.02%,0.45%,0.19%,3.05%,1.66%,5.2%,1.37%,3.33%,0.58%
c1ccc(-c2n[nH]cc2-c2ccnc(-c3ccc(OCCn4ccnc4)cc3)c2)nc1,5.6%,5.64%,7.73%,0.66%,4.31%,0.64%,3.85%,1.32%,1.36%,0.75%

# Reference: ChEMBL document CHEMBL1961873, “Compounds: GSK PKIS; Assays: Nanosyn kinase panel” (2012)
